The values that follow come from PubChem BioAssay (NCI).

What all share (assay): NCI-60 one-dose screen, 48 h (100 = growth as untreated, 0 = no growth, -100 = all killed)
What all share (conditions): 10 µM unless noted

Assay [1] relates to SR leukemia.
The test system of assay [2] is RPMI-8226 leukemia.
For assay [3], the system named is OVCAR-8 ovarian.
The test system of assay [4] is OVCAR-5 ovarian.
For assay [5], the system named is OVCAR-4 ovarian.
Assay [6] deals with SK-OV-3 ovarian.
Assay [7] has as its system IGROV1 ovarian.
Assay [8] relates to OVCAR-3 ovarian.
Assay [9] has as its system HS 578T breast.
Assay [10] has as its system NCI/ADR-RES ovarian.
For assay [11], the system named is T-47D breast.
Assay [12] deals with BT-549 breast.
Assay [13] concerns MDA-MB-435 melanoma.
Assay [14] deals with SW-620 colon.
The subject of assay [15] is MCF7 breast.
The test system of assay [16] is HCT-116 colon.
Assay [17] deals with HCC-2998 colon.
Assay [18] has as its system KM12 colon.
In assay [19] the test system is MDA-MB-468 breast.

This is part of a sample that, as a whole, favours compounds with a hit. Of some 83,000 tested, about 20% had one in any assay.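 Note: values are percent growth. 100 is the growth of untreated cells, values between 100 and 0 indicate rising inhibition; between -100 and 0 indicates cell death.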 Values without a mark were called inactive. Calls of active or inactive are those of the source. Rule for the calls: active = growth percent below 10; inactive = the rest.

For `CC1CN(c2oc(-c3ccc([N+](=O)[O-])cc3)nc2C#N)CC(C)O1` (configuration not stated), the growth in [1] was 83.3%; in [2], 101%; in assay [3] it was 103%; in assay [4], 107%; in assay [5], 102%; in assay [6] it was 110%. Moreover, the growth in assay [7] is 103%; in assay [8] it was 110%; in assay [9], 94.4%; in assay [10], 95.4%; in assay [11], 97.4%; in [12], 107%. The growth in [13] is 100%; in assay [14] it was 102%; in assay [15], 88.4%; in assay [16], 108%; in assay [17], 101%; in assay [18] it was 103%. Moreover, the growth in [19] was 125%.

In the case of `CCOc1ccc(C(=O)NC(=S)Nc2ccc(S(N)(=O)=O)cc2)cc1`, the growth is 97.7% [100 µM] in assay [1]; 102% [100 µM] in [2]; 89% [100 µM] in assay [3]; 103% [100 µM] in assay [4]; 84.7% [100 µM] in assay [5]; 102% [100 µM] in assay [6]. Moreover, the growth in assay [7] is 96.4% [100 µM]; in assay [8], 97.9% [100 µM]; in assay [9], 89.2% [100 µM]; in assay [10] it was 102% [100 µM]; in assay [11] it was 74.3% [100 µM]; in assay [12], 99.1% [100 µM]. For the same molecule, the growth was 99.1% [100 µM] in assay [13]; 104% [100 µM] in [14]; 97.6% [100 µM] in assay [15]; 97.9% [100 µM] in assay [16]; 99.5% [100 µM] in assay [17]; 97.8% [100 µM] in [18]. In assay [19], the growth is 83.9% [100 µM].

On to `S=C(Nc1ccc(OCc2nc3ccccc3[nH]2)cc1)NC1CCCCC1`, for which the growth in assay [1] is 105%; in assay [2], 101%; in assay [3], 95.1%; in assay [4] it was 117%; in assay [5] it was 102%; in assay [6], 108%. In addition, the growth in [7] is 107%; in assay [8], 123%; in [9], 102%; in [10], 106%; in assay [11] it was 88.5%; in assay [12], 109%. Further, the growth in assay [13] was 105%; in assay [14], 120%; in assay [15], 75.3%; in assay [16], 102%; in [17], 111%; in assay [18] it was 82.1%. Further, in assay [19], the growth was 107%.

On to `COc1ccc(-c2c(Nn3cnnn3)no[n+]2[O-])cc1`, for which the growth in assay [1] was 38.7%; in assay [2], 42%; in assay [3] it was 46.4%; in assay [4], 85.6%; in assay [5] it was 53.4%; in assay [6], 91.1%. In addition, the growth was 19.8% in [7]; 46.5% in assay [8]; 50% in [9]; 54.9% in assay [10]; 48.8% in assay [11]; 61.1% in assay [12]. For the same molecule, the growth in assay [13] is 44.4%; in assay [14] it was 41.5%; in assay [15] it was 31%; in [16], 23.8%; in assay [17], 56.2%; in assay [18], 68.2%. Moreover, in assay [19], the growth was 46.3%.

Regarding `COc1ccc(C2CC(c3ccc(S(=O)(=O)NCCNc4nc(Nc5ccc(F)cc5)nc(N(C)C)n4)cc3)=Nc3c(N)nc(N)nc3N2)cc1` (configuration not stated), the growth was 8.79% (active) in assay [1]; 24% in [2]; 79.5% in assay [3]; 98.8% in assay [4]; 83.7% in assay [5]; 108% in assay [6]. The growth is 95.7% in assay [7]; 95.4% in assay [8]; 70.6% in [9]; 99.9% in assay [10]; 66.2% in assay [11]; 57.1% in assay [12]. The growth in assay [13] was 83.3%; in assay [14], 96%; in assay [15] it was 47.6%; in assay [16], 51.2%; in [17] it was 90.6%; in assay [18] it was 82.5%. Besides, the growth in assay [19] was 8.63% (active).

As to `O=C(COc1ccc(NC(=O)Nc2ccc(Cl)c(Cl)c2)cc1)N=Nc1c(O)[nH]c2ccc(Cl)cc12`, the growth in assay [1] was 3.93% (active); in assay [2], 6.94% (active); in assay [3] it was -48.4% (active); in assay [4] it was -28% (active); in assay [5] it was -16.6% (active); in [6], -22.2% (active). In addition, the growth in [7] is -48.6% (active); in assay [8] it was -81.7% (active); in assay [9] it was -13.7% (active); in assay [10] it was 85.2%; in assay [11], -13% (active); in assay [12] it was -71.7% (active). In addition, the growth in assay [13] was -61.4% (active); in assay [14] it was -46.9% (active); in assay [15], 3.54% (active); in assay [16] it was -53.5% (active); in [17], -51.4% (active); in assay [18], -87.9% (active). Besides, the growth in assay [19] is -51% (active).

Take `CCC(C)(C)c1ccc(OCCCCN2CCN(c3ccncc3)CC2)cc1`: the growth was -24.2% (active) in assay [1]; -31.3% (active) in assay [2]; 67% in assay [3]; 69.2% in assay [4]; 56% in assay [5]; 32.3% in assay [6]. Moreover, the growth in assay [7] is 55.5%; in assay [8] it was 51.1%; in assay [9], 20.2%; in assay [10], 59.7%; in assay [11], -41.6% (active); in assay [12] it was 27%. Further, the growth in assay [13] is 39.2%; in [14] it was 2.87% (active); in assay [15] it was -23.1% (active); in assay [16], 8.09% (active); in assay [17], -5.55% (active); in assay [18], 37.4%. The growth in [19] was -67.2% (active).

Regarding `CCC(C)(C)c1ccc(OCCCCCCN2CCN(c3ccncc3)CC2)cc1`, the growth in assay [1] is -27.5% (active); in assay [2], -44.5% (active); in assay [3] it was 54%; in assay [4], 65.7%; in [5] it was 47.7%; in [6] it was 38.5%. Besides, the growth is 49.8% in assay [7]; 38% in [8]; -7.9% (active) in [9]; 19% in assay [10]; -44.4% (active) in [11]; -44.2% (active) in assay [12]. Moreover, the growth is -0.134% (active) in assay [13]; -62% (active) in [14]; -58.1% (active) in assay [15]; -69.3% (active) in assay [16]; -74.1% (active) in [17]; 7.93% (active) in assay [18]. For the same molecule, the growth in [19] is -81.5% (active).
